Over roughly 16,000 sequences, “e-score” has its median near -0.044; the highest 2% begin near 0.38. What follows is part of a selection rich in the highest values, with near analogues and random picks from the rest.

The assay concerns the target T1, GST-NbGlk1(82-244) (Nicotiana benthamiana).
T1 chain: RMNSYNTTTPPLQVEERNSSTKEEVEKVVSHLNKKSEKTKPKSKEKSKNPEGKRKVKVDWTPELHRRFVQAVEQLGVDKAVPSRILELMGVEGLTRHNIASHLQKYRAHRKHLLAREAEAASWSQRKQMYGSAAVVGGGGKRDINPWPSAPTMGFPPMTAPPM
As to the kind of experiment: protein-binding microarray; NbGlk1 is a Golden2-like transcription factor of Nicotiana benthamiana; high values mean tight binding. The following applies: protein: recombinant; tags: GST (pTH6838); dsDNA, one strand shown.
For the sequence AAAATCGG, the binding signal stood at 0.363 ± 0.0144 E-score.

Regarding AATTATAA, the binding signal was found to be 0.243 ± 0.0945 E-score.

AAATCCGC: the binding signal was 0.432 ± 0.0197 E-score.

With AAATCGCG, the binding signal worked out at 0.4246 ± 0.00159 E-score.

Consider ATCTTAAT, for which the binding signal is 0.321 ± 0.00718 E-score.

Regarding AAGGGATT, the binding signal turned out to be 0.3179 ± 0.00237 E-score.

In the case of AAGGTAAT, the binding signal came out at 0.217 ± 0.0574 E-score.

For ACGAGATA, the binding signal was 0.2747 ± 0.00202 E-score.

As to ACCTGGAT, the binding signal was 0.224 ± 0.0187 E-score.

ATATCGGC: the binding signal was 0.354 ± 0.0162 E-score.

On to ATATGATA, for which the binding signal turned out to be 0.219 ± 0.000234 E-score.

Consider ACAAATCT, for which the binding signal worked out at 0.374 ± 0.0338 E-score.

For the sequence ATTGTGTG, the binding signal turned out to be 0.203 ± 0.0438 E-score.

For the sequence ATTACAAA, the binding signal was 0.302 ± 0.0597 E-score.

On to CAGAATCC, for which the binding signal turned out to be 0.447 ± 0.0238 E-score.

Regarding AATCCGTA, the binding signal was 0.337 ± 0.0439 E-score.

For AGATCGGA, the binding signal stood at 0.277 ± 0.0345 E-score.

With ATATTAGA, the binding signal came out at 0.212 ± 0.0145 E-score.

On to ATCATGAT, for which the binding signal came to 0.205 ± 0.00494 E-score.

In the case of AACCGGAT, the binding signal was determined as 0.233 ± 0.0852 E-score.

Take ATGAAAAT: the binding signal was found to be 0.321 ± 0.0714 E-score.

On to AGATTTGA, for which the binding signal is 0.327 ± 0.0876 E-score.

Turning to AAAAGATC, the binding signal is 0.301 ± 0.0113 E-score.

With ACTGTGAT, the binding signal was found to be 0.208 ± 0.0601 E-score.

CAATCATA: the binding signal is 0.255 ± 0.00353 E-score.

As for AAGATCTC, the binding signal is 0.406 ± 0.00477 E-score.

Regarding AAATACGT, the binding signal was determined as 0.267 ± 0.0537 E-score.

On to AGATCTAT, for which the binding signal was found to be 0.337 ± 0.0129 E-score.

With ATCGTCTA, the binding signal was determined as 0.208 ± 0.048 E-score.

AAGATTTA: the binding signal was 0.333 ± 0.0668 E-score.

In the case of ATATTCGG, the binding signal was 0.228 ± 0.0147 E-score.

Regarding CAATATCA, the binding signal worked out at 0.299 ± 0.00874 E-score.

For AAATCGGC, the binding signal is 0.302 ± 0.0126 E-score.

As for AATGCAAT, the binding signal was 0.303 ± 0.0228 E-score.

As to AGCGCGAT, the binding signal amounted to 0.325 ± 0.0563 E-score.

Regarding AGTGATTC, the binding signal amounted to 0.282 ± 0.0766 E-score.

In the case of AGATTACG, the binding signal amounted to 0.484 ± 0.00516 E-score.

For the sequence AGGATTAC, the binding signal was 0.449 ± 0.00837 E-score.

As to AATCTGAT, the binding signal was determined as 0.414 ± 0.0225 E-score.

For ATAAGGAT, the binding signal came out at 0.22 ± 0.0746 E-score.

As to AATATACA, the binding signal came to 0.21 ± 0.00993 E-score.

For the sequence ATCCTTAC, the binding signal stood at 0.266 ± 0.0362 E-score.

With AATCCGGT, the binding signal amounted to 0.393 ± 0.0261 E-score.

Regarding AATCCGTG, the binding signal came out at 0.322 ± 0.0593 E-score.

As to ATTTCGGG, the binding signal came out at 0.27 ± 0.0618 E-score.

Turning to AATCTTCA, the binding signal is 0.388 ± 0.01 E-score.

Regarding ATCGGAAA, the binding signal worked out at 0.25 ± 0.0729 E-score.

In the case of ATAATCAG, the binding signal worked out at 0.222 ± 0.0278 E-score.

Turning to AAGATATT, the binding signal was 0.393 ± 0.0518 E-score.

On to CAATCACA, for which the binding signal worked out at 0.205 ± 0.12 E-score.

CAATCTCC: the binding signal worked out at 0.349 ± 0.0541 E-score.

For ACAGATTG, the binding signal stood at 0.359 ± 0.0598 E-score.

For AAGATACG, the binding signal stood at 0.319 ± 0.0229 E-score.

As to AGATATTC, the binding signal is 0.451 ± 0.0112 E-score.

For ATCCTTTG, the binding signal worked out at 0.201 ± 0.0717 E-score.

As to ATTCGGGA, the binding signal was found to be 0.286 ± 0.0532 E-score.

Consider CAAAATCG, for which the binding signal stood at 0.386 ± 0.0304 E-score.

Take AAAATCTT: the binding signal was 0.447 ± 0.0196 E-score.

Consider AAAATCTC, for which the binding signal amounted to 0.4529 ± 0.00114 E-score.

For the sequence ATTACGAA, the binding signal came out at 0.341 ± 0.0714 E-score.

For the sequence ATTGCGTG, the binding signal was found to be 0.388 ± 0.00526 E-score.

Take ACAAGAAT: the binding signal was found to be 0.273 ± 0.0228 E-score.

In the case of AATCGAAC, the binding signal was 0.213 ± 0.0388 E-score.

Take AATCCCAT: the binding signal worked out at 0.331 ± 0.00747 E-score.

Take AGATTTTC: the binding signal is 0.4879 ± 0.00245 E-score.

Take AAATCTTA: the binding signal is 0.44 ± 0.0386 E-score.

Turning to ATTACATA, the binding signal came out at 0.267 ± 0.0926 E-score.

For AATCAATA, the binding signal was found to be 0.274 ± 0.0307 E-score.

Take AATGATTC: the binding signal was 0.22 ± 0.0193 E-score.

Turning to AGCAAATC, the binding signal was 0.4187 ± 0.000896 E-score.

In the case of ATTTGTTA, the binding signal is 0.237 ± 0.0814 E-score.

AAAGATCG: the binding signal is 0.278 ± 0.0495 E-score.

As for ATTTATAA, the binding signal came to 0.229 ± 0.0487 E-score.

Take ACGGAAAT: the binding signal was found to be 0.345 ± 0.0654 E-score.

Turning to AGAGATTC, the binding signal worked out at 0.434 ± 0.028 E-score.

On to AATCTGCA, for which the binding signal was 0.414 ± 0.00858 E-score.

Consider AGATACCG, for which the binding signal came out at 0.364 ± 0.0644 E-score.

As to ATACTCAT, the binding signal is 0.264 ± 0.0418 E-score.

Turning to ATCAGCGA, the binding signal stood at 0.229 ± 0.0488 E-score.

In the case of AATCTCAC, the binding signal worked out at 0.394 ± 0.0342 E-score.

As to ATATCTGG, the binding signal turned out to be 0.401 ± 0.00925 E-score.

Take AGGAAAAT: the binding signal amounted to 0.226 ± 0.0215 E-score.

For the sequence ATCGCGAC, the binding signal worked out at 0.287 ± 0.126 E-score.

As to ATCTTTCA, the binding signal is 0.247 ± 0.0983 E-score.

With AGATATAA, the binding signal came to 0.208 ± 0.0225 E-score.

As for AATTTTAG, the binding signal amounted to 0.222 ± 0.0121 E-score.

With AATCGTAT, the binding signal worked out at 0.339 ± 0.0131 E-score.

Consider AATCCTCG, for which the binding signal turned out to be 0.345 ± 0.0473 E-score.

Take AGGAATCC: the binding signal was 0.422 ± 0.0123 E-score.

As to AATCTAGC, the binding signal came to 0.404 ± 0.00637 E-score.

Take ATATCAAT: the binding signal was found to be 0.281 ± 0.00703 E-score.

Regarding AATCACAT, the binding signal was found to be 0.265 ± 0.0229 E-score.

AATCTATA: the binding signal was 0.402 ± 0.0321 E-score.

In the case of ATTCTGTA, the binding signal turned out to be 0.271 ± 0.104 E-score.

As for AATCCCAG, the binding signal was 0.342 ± 0.0163 E-score.

Turning to AGAATTTC, the binding signal came out at 0.267 ± 0.0165 E-score.

ATCGTAAA: the binding signal amounted to 0.239 ± 0.0266 E-score.

Consider AGGATCCA, for which the binding signal was found to be 0.237 ± 0.027 E-score.

As for AATCACGT, the binding signal is 0.304 ± 0.0574 E-score.

As to AGATCTAC, the binding signal was 0.347 ± 0.0432 E-score.

AATCTGGA: the binding signal was 0.452 ± 0.00746 E-score.

Regarding ATCTAGAT, the binding signal was 0.398 ± 0.0867 E-score.

On to AATCAGCA, for which the binding signal was 0.322 ± 0.0337 E-score.

In the case of ATCATGAA, the binding signal was 0.215 ± 0.0159 E-score.

Turning to CACACAGA, the binding signal was determined as 0.201 ± 0.0131 E-score.

In the case of ATCATAGA, the binding signal was 0.214 ± 0.00111 E-score.

With AAATAATA, the binding signal stood at 0.227 ± 0.0112 E-score.

Consider ATTCCACG, for which the binding signal was determined as 0.222 ± 0.06 E-score.

As for AGATCCAC, the binding signal is 0.287 ± 0.0119 E-score.

Take AAAAATAT: the binding signal came to 0.3 ± 0.0471 E-score.

Take ATTATCTA: the binding signal is 0.201 ± 0.0162 E-score.

For the sequence ATCCACAA, the binding signal came out at 0.29 ± 0.0043 E-score.

The values are drawn from paper PMC5836133, “The intracellular immune receptor Rx1 regulates the DNA-binding activity of a Golden2-like transcription factor”.
